Data published in PubChem BioAssay AID435019 (Southern Research Specialized Biocontainment Screening …, 2010).
Out of some 2,300 compounds screened, about 1,200 (52%) were called active. The rule behind the calls is not given here. So high a share suggests a set chosen from earlier hits. The list shows a part of the results. Measured potencies and affinities stand elsewhere.

experiment: mammalian cell cytotoxicity, dose response, cytotoxicity control for M. tuberculosis inhibitor project (AID 435019); details: cytotoxicity counter-screen; series mostly up to 40 µM;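 note: lower values mean fewer viable cells so more cytotoxicity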

| SMILES | outcome |
| --- | --- |
| CCC(=O)c1coc2ccc(O)cc12 | inactive |
| CCCCc1ccc(NC=C2C(=O)OC3(CCCCC3)OC2=O)cc1 | inactive |
| Cc1ccc(C(=O)N/C(=C/c2ccco2)C(=O)OCN2C(=O)c3ccccc3C2=O)cc1 | inactive |
| C#CCOC(=O)/C(=C/C=C/c1ccccc1)NC(=O)c1ccccc1 | inactive |
| O=C(OCn1nnc2ccccc2c1=O)C1CCCCC1 | inactive |
| CN1[C@@H]2CC[C@H]1CC(OC(=O)[C@H](CO)c1ccccc1)C2 (stereo not given in full) | inactive |
| CC(=O)c1cccc(NC(=S)NC2CCCCCCC2)c1 | inactive |
| Cc1[nH]nc2nc3c(c(OC(=O)c4ccccc4)c12)c(=O)n(C)c(=O)n3C | inactive |
| Cc1cc(/C=C(/C#N)c2cccc(F)c2)c(C)n1-c1cccnc1 | inactive |
| N#Cc1cccc(NC(=O)N2CCC(c3nc4c(nnn4Cc4cccc(Cl)c4)c(=O)[nH]3)CC2)c1 | inactive |
| CCOC(=O)c1ccc(Oc2nc(NC(C)(C)C)nc(N(C)C)n2)cc1 | inactive |
| CN(C)S(=O)(=O)c1cccc(NC(=O)CCc2nc3sc4c(c3c(=O)[nH]2)CCCC4)c1 | inactive |
| Cc1cc(OCc2nc3ccccc3s2)ccc1N | inactive |
| CCCC(=O)OCCNc1cc(SCCC(=O)OC)c2nonc2c1[N+](=O)[O-] | inactive |
| CCOC(=O)c1nn(-c2ccc(C)c(C)c2)cc1O | inactive |
| CCn1cc(Br)c(C(=O)Nc2ccc(C(=O)OC(C)C)cc2)n1 | inactive |
| C=CC[N@@+]12CC[C@]34c5ccccc5N5/C=C6\C7N(/C=C(\C53)[C@@H](C[C@@H]41)/C(=C/CO)C2)c1ccccc1[C@@]71CC[N@@+]2(CC=C)C/C(=C\CO)[C@@H]6C[C@@H]12 (stereo not given in full) | inactive |
| Cc1cccc(C(=O)OCC(=O)N2CCc3ccccc3C2)c1O | inactive |
| CC(C)c1ccc2[nH]c(O)c(N=NC(=O)c3ccc(CSc4nncn4C)cc3)c2c1 | inactive |
| COC(=O)N/N=C/c1c[n+]([O-])c2ccccc2[n+]1[O-] | inactive |
| N[C@@H](CCl)C(=O)O | inactive |
| O=C(CSc1nc2ccccc2c(=O)[nH]1)NCc1ccc(Cl)cc1 | inactive |
| Cc1ccc(NC(=O)C2=C(O)CCn3c2nc2ccccc23)cc1 | inactive |
| CC(C)NC(=O)c1onc(CSc2ccc(F)c(F)c2)c1C(=O)O | inactive |

| SMILES | outcome |
| --- | --- |
| CCN(Cc1ccncc1)Cc1nc(-c2ccc(C(=O)OC)cc2)no1 | inactive |
| Cc1ccc(-c2noc(-c3cc4ccccc4oc3=O)n2)cc1 | inactive |
| COc1ccc(-c2oc3cccnc3c2/C=C/c2ccc(OC)c(OC)c2)cc1 | inactive |
| O=C(NCC1CC1)c1cc([N+](=O)[O-])cc([N+](=O)[O-])c1 | inactive |
| CCOc1cc(C=O)cc(N=Nc2cccc([N+](=O)[O-])c2)c1O | inactive |
| N/C(=N\OC(=O)CCC1CCCC1)c1cccc([N+](=O)[O-])c1 | inactive |
| CCOC(=O)c1ccc(N=Cc2c(O)c3ccccc3oc2=O)cc1 | inactive |
| CCOC(=O)/C(=N\Nc1ccc(Br)cc1)N1CC(C)OC(C)C1 (stereo not given) | inactive |
| CC(OC(=O)CCN=C1NS(=O)(=O)c2ccccc21)C(=O)Nc1ccc(F)c(F)c1F (stereo not given) | inactive |
| CC(C)(C)c1ccc(OCCC(=O)OCC(=O)NC(=O)NC2CCCC2)cc1 | inactive |
| Nc1cnccc1C(=O)O | inactive |
| O=C1CC(Nc2ccc3ccccc3c2)C(=O)N1Cc1ccccc1 (stereo not given) | inactive |
| Cc1c(C(=O)Oc2cccc3ccccc23)cnn1-c1ccccc1 | inactive |
| CC(=NCc1ccc2c(c1)OCO2)C1=C(O)c2ccccc2C1=O | inactive |
| CCOC(=O)C1=C(C)Nc2nc(SCC(=O)OC)nn2C1c1cc(F)cc(F)c1 (stereo not given) | inactive |
| CC(=O)Oc1ccc(/C=N\NC(=O)c2cc3c(ccc4ccccc43)o2)cc1 | inactive |
| COC(=O)Cc1ccc(NC(=S)Nc2ccccn2)cc1 | inactive |
| COc1ccc(NC(=O)ON=C2c3ccccc3-c3ccccc32)cc1 | inactive |
| Nc1ccc(N=Nc2ccccc2)c2cccnc12 | inactive |
| O=C(Nc1cccc(C(F)(F)F)c1)c1ccc2nc(-c3ccco3)c(-c3ccco3)nc2c1 | inactive |
| Nc1cccc(-c2cc3ccccc3oc2=O)c1 | inactive |
| CCOC(=O)c1sc(C)c2c(=O)n(CC(=O)c3ccc(Br)cc3)nnc12 | inactive |
| NC(N)=Nc1nc(-c2ccccc2)c2ccccc2n1 | inactive |
| CCOC(=O)Cn1nc(-c2ccccc2)nc1-c1ccccc1 | inactive |

| SMILES | outcome |
| --- | --- |
| CCOC(=O)c1ccc(N=Cc2nc3ccccc3n2C)cc1 | inactive |
| CCOc1cc(/C=N/Nc2nc(Nc3ccccc3)nc(N3CCCCC3)n2)ccc1OCC(=O)O | inactive |
| COC(=O)[C@@H](NC(=O)c1cc(COc2cncc(Cl)c2)on1)c1ccccc1 | inactive |
| O=C(N/N=C\c1ccc[nH]1)c1cncc(Br)c1 | inactive |
| O=C(O)C1CC=CCC1C(=O)NNc1ccccc1 (stereo not given) | inactive |
| O=c1oc2ccccc2c(Nc2ccccc2O)c1[N+](=O)[O-] | inactive |
| COc1ccc(NC(=O)C2C3C=CC(O3)C2C(=O)NCc2cccnc2)cc1 (stereo not given) | inactive |
| CCCC(O)(CCC)C(=O)NNc1ccc(C)cc1 | inactive |
| CCc1nnc(NC(=O)CN2CCN(c3nc(-c4ccccc4)cs3)CC2)s1 | inactive |
| c1ccc2nc(-c3ccc(-n4ccnc4)cc3)ccc2c1 | inactive |
| CCOC(=O)c1c(-c2ccc(OC)cc2)csc1NC(=O)CNCc1ccco1 | inactive |
| CCCCOc1ccc(C(=O)Oc2ccc(C)nc2)cc1 | inactive |
| O=c1[nH][nH]cc1C=Nc1ccc(Oc2ccccc2)cc1 | inactive |
| CN(c1ccccc1)S(=O)(=O)c1cccc(C(=O)NCc2ccccc2CN2CCCC2)c1 | inactive |
| CN1C(=O)N(C)c2ccc(C=O)c3cccc1c23 | inactive |
| COc1cc2[nH]c(Cl)c([N+](=O)[O-])c2cc1OC | inactive |
| Cc1ccc(C)c(NC(CC(=O)c2ccccc2)C(=O)OCC(=O)c2cccs2)c1 (stereo not given) | inactive |
| CCOc1ccc(NCc2cccn2-c2nnc(N3CCC(C(=O)NCCCN4C(C)CCCC4C)CC3)s2)cc1 (stereo not given) | inactive |
| O=C(CSc1nnc(-c2cccs2)o1)NCC1CN(Cc2ccccc2)CCO1 (stereo not given) | inactive |
| Nc1cc(=O)[nH]c(SCc2csc(-c3ccccc3)n2)n1 | inactive |
| CCOC(=O)c1cc(-c2ccc(N3CCOCC3)cc2)nn1-c1ccccc1 | inactive |
| CCCOc1cccc(C(=O)NC(=S)Nc2ccc(N3CCN(C)CC3)cc2)c1 | inactive |
